The full list was thinned out, with hits kept by preference.
nsP2pro primary: CHIKV nsP2 protease inhibition, primary qHTS; 31,000 compounds, 1.1% hits; Q8JUX6; Potency, µM (doses to about 24.9 µM), for inactives: top-dose activity change, negative = inhibition, usual class: inhibitors; FRET peptide cleavage, nsP2pro, fluorescence 1 h; also: nearly all actives have a fitted effect of over 60% in size
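Enzyme 150 nM, substrate 2.5 uM (both final); Tris-HCl 10 mM pH 8.0 + 0.01% Tween 20; cpd up to 25 uM, 7 pts; 15 min preinc., 1 h RT; fluorescence ex 525/em 598.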
CHIKV nsP2 cell: secondary cell-based test for CHIKV nsP2 protease inhibitors | shares compounds with nsP2pro primary | cell-based CHIKV nsP2 protease reporter assay | Potency, µM (series often up to 51.1 µM), for inactives: at the top dose activity change, negative = inhibition, actives largely listed as inhibitors | 450 compounds, 10% hits; also: nearly all actives have a fitted effect of over 70% in size
NSP2 full ctr: inhibits full-length CHIKV NSP2 enzyme | AID 1964101 | Potency, µM (series often up to 50.7 µM), for the others: top-dose activity change, negative = inhibition, actives largely listed as inhibitors | Full-length CHIKV NSP2 protease enzymatic counterscreen | shares compounds with nsP2pro primary | 410 compounds, 39% hits; also: nearly all actives have a fitted effect of over 65% in size
Furin counter: human furin inhibition, counterscreen for nsP2pro inhibitors. shares compounds with nsP2pro primary. Recombinant human furin enzymatic counterscreen, fluorogenic substrate. Potency, µM (titrated, usually from 50.6 µM), for the others: top-dose activity change, negative = inhibition, actives largely listed as inhibitors. 410 compounds, 6% hits
nsP2 NS23 pep: blocks CHIKV nsP2 protease cleavage of endogenous NS2/3 peptide. shares compounds with nsP2pro primary. Purified CHIKV nsP2 protease, endogenous NS2/3 peptide cleavage. Potency, µM (highest dose often 51 µM), without a hit: at the highest dose activity change, negative = inhibition, most hits filed as inhibitors. 410 compounds, 34% hits. AID 1964103; also: nearly all actives have a fitted effect of over 55% in size
Papain counter: inhibits papain in a CHIKV nsP2 protease selectivity counterscreen; shares compounds with nsP2pro primary; purified papain protease activity, enzymatic inhibition; Potency, µM (highest dose often 51 µM), without a hit: at the highest dose activity change, negative = inhibition, actives largely listed as inhibitors; 410 compounds, 5% hits; AID 1964104
Target sequence (P00784 whole entry, looked up): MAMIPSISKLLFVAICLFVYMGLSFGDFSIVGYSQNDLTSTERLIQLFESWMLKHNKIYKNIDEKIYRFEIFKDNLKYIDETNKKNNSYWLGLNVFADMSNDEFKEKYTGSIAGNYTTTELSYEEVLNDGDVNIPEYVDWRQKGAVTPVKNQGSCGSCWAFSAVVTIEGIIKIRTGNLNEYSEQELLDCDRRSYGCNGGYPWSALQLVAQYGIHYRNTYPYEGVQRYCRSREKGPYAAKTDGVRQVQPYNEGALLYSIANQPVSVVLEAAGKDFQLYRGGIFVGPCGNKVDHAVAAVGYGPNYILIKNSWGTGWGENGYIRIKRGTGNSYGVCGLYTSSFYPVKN
nsP2pro conf qHTS: CHIKV nsP2 protease inhibition, confirmatory qHTS. CHIKV nsP2 protease enzymatic activity, qHTS. shares compounds with nsP2pro primary. 410 compounds, 43% hits. Potency, µM (highest dose often 25.5 µM), inactives show at the top dose activity change, negative = inhibition, usual class: inhibitors; also: nearly all actives have a fitted effect of over 75% in size
HCV NS3 4A cs: inhibits HCV NS3/4A protease in an nsP2pro selectivity counterscreen; shares compounds with nsP2pro primary; HCV NS3/4A protease biochemical counterscreen; Potency, µM (titrated, usually from 50.9 µM), most hits filed as inhibitors; 410 compounds, 20% hits; AID 1964106; also: nearly all actives have a fitted effect of over 55% in size
Numbers without * were called inactive; ! = not confirmed by another sample; [ ] = remark or other dose. Calls follow the shape of the full dose curve. % is scaled to controls: 0 for no effect and ±100 for the full control effect; potency is read from the fitted curve at half-maximal effect.

Results for CC(=O)c1ccc(NC(=O)N[C@H]2CO[C@H]3[C@@H]2OC[C@@H]3Nc2nccc(-c3ccco3)n2)cc1 ?
nsP2pro primary: -11%

How did Cc1ncc(COP(=O)(O)O)c(C=O)c1O do in these assays?
nsP2pro primary: inconclusive; CHIKV nsP2 cell: -11%; NSP2 full ctr: -11%; Furin counter: 4%; nsP2 NS23 pep: 3%; Papain counter: 153%; nsP2pro conf qHTS: -9%; HCV NS3 4A cs: inactive

Results for CC(=O)OC1CCC2(C)C(CCC3(C)C2CC=C2C4C(C)C(C)CCC4(C)CCC23C)C1(C)C(=O)O (stereo not drawn) ?
nsP2pro primary: 1.2µM*

Results for C=C1C(OC(C)=O)[C@@]23CCC4[C@](C)(C(=O)O)CCC[C@@]4(C)[C@]2(O)CC[C@H]1C3 (stereo partly drawn) ?
nsP2pro primary: 6%

What do the screens show for `COC(=O)N1CCCCC12Cc1ccccc1NC2=O` (stereo not drawn)?
nsP2pro primary: -4%[39.2 µM]

How did Cc1ccc(OCCn2c(CCNC(=O)c3cc(F)cc(F)c3)nc3ccccc32)cc1 do in these assays?
nsP2pro primary: -2%

Results for C=C1C(=O)O[C@@H]2[C@H]3C(=C)[C@@H](O)C[C@H]3C(=C)C[C@@H](O)[C@@H]12 ?
nsP2pro primary: 35%

Results for CCOC(=O)c1ccc(NC2CCCCC2)c(N)c1 ?
nsP2pro primary: -2%

How did Cc1cc(N[S+](=O)([O-])c2cc3c(cc2Cl)NC(=O)CO3)ccc1Br do in these assays?
nsP2pro primary: -16%

What do the screens show for `Cc1cc(C=CC#N)cc(C)c1Nc1nc(Nc2ccc3scnc3c2)c2[nH]cnc2n1`?
nsP2pro primary: -21%

How did COc1ccccc1C(=O)N1CC(N(C)c2ccccc2C)C1 do in these assays?
nsP2pro primary: -7%

How did N#Cc1ccc(-c2ccc(CNc3ccc(N4CCC(C#N)CC4)cc3)o2)cc1 do in these assays?
nsP2pro primary: 10µM*; CHIKV nsP2 cell: inconclusive; NSP2 full ctr: inconclusive; Furin counter: -9%; nsP2 NS23 pep: inconclusive; Papain counter: -16%; nsP2pro conf qHTS: inconclusive; HCV NS3 4A cs: 2.6µM*

Results for Cn1cccc1-c1noc(C2CCN(C(=O)CCCc3ccccc3)C2)n1 (stereo not drawn) ?
nsP2pro primary: inactive

How did Cc1ccc(-c2cc3n(n2)CCCN(C(=O)CCc2cc(Cl)no2)C3)o1 do in these assays?
nsP2pro primary: 8.9µM*; CHIKV nsP2 cell: 15%; NSP2 full ctr: -17%; Furin counter: 1%; nsP2 NS23 pep: inconclusive; Papain counter: -4%; nsP2pro conf qHTS: inconclusive; HCV NS3 4A cs: inactive

Results for COC(=O)C1=C(C)NC(C)=C(C(=O)OCC(C)C)C1c1ccccc1[N+](=O)[O-] (stereo not drawn) ?
nsP2pro primary: 9.9µM*; CHIKV nsP2 cell: inconclusive; NSP2 full ctr: inconclusive; Furin counter: -11%; nsP2 NS23 pep: 15µM*; Papain counter: 17%; nsP2pro conf qHTS: 10µM*; HCV NS3 4A cs: inactive

How did O=C(NCCc1nc2ccccc2n1CCOc1ccc(F)cc1)C1CCCCC1 do in these assays?
nsP2pro primary: -1%

Results for C/C=C/C=C/C(O)=C1\C(O)=C(C)C(=O)[C@@]2(C)OC(=O)[C@@](C)(NC(=O)/C=C/C(=O)O)[C@@H]12 ?
nsP2pro primary: 12%[10 µM]

How did CC(=O)Nc1sc2c(c1-c1ccc(N3CCN(C)CC3)cc1)CCNC2 do in these assays?
nsP2pro primary: 3%

How did Nc1cccc(CNC(=O)c2ccc(Oc3ccc(OCc4cccc(F)c4)cc3)nc2)c1 do in these assays?
nsP2pro primary: 50%

How did Cn1nc(C2CC2)cc1NC(=O)C1CCCC1 do in these assays?
nsP2pro primary: 4%[39.2 µM]

What do the screens show for `Cc1ccc(CN(C)c2ncnc3ccc(-c4ccc(CO)o4)cc23)o1`?
nsP2pro primary: -26%

What do the screens show for `CC[C@H]1OC(=O)[C@H](C)[C@@H](O[C@H]2C[C@@](C)(OC)[C@@H](O)[C@H](C)O2)[C@H](C)[C@@H](O[C@@H]2O[C@H](C)C[C@H](N(C)C)[C@H]2O)[C@@](C)(O)C[C@@H](C)[C@@H]2N[C@@H](COCCOC)OC([C@H]2C)[C@]1(C)O`?
nsP2pro primary: 248%

How did Cc1cc(C)nc(NC(=S)N2CCN(c3ccc([N+](=O)[O-])c4cccnc34)CC2)c1 do in these assays?
nsP2pro primary: 4%

How did CCc1nc2c(cnn2-c2ccc(C)cc2)c(=O)n1Cc1ccccc1 do in these assays?
nsP2pro primary: -19%

How did O=C(O)CSc1cc(NS(=O)(=O)c2ccc(Br)cc2)c2ccccc2c1O do in these assays?
nsP2pro primary: 1µM*; CHIKV nsP2 cell: inconclusive; NSP2 full ctr: 4.1µM*; Furin counter: -18%; nsP2 NS23 pep: 1.8µM*; Papain counter: 18µM*; nsP2pro conf qHTS: 0.8µM*; HCV NS3 4A cs: inconclusive

How did CC(=O)Nc1sc2c(c1-c1ccc3[nH]ccc3c1)CCNC2 do in these assays?
nsP2pro primary: inactive

Results for CC(C)(C)CNc1ncnc2ccc(-c3ccc(C(=O)O)o3)cc12 ?
nsP2pro primary: inactive

Results for Cc1nc2ccccc2c(-c2ccc3c(c2)CCCO3)c1C(OC(C)(C)C)C(=O)O (stereo not drawn) ?
nsP2pro primary: -12%

Results for Fc1cccc(-c2ccc(Nc3nc(-c4ccncc4)nc4ccccc34)cc2F)c1 ?
nsP2pro primary: inactive

Results for C[C@@H](COc1ccc(Oc2ccccc2)cc1)Oc1ccccn1 ?
nsP2pro primary: -10%[39.2 µM]

Results for Fc1cc(-c2nc(Nc3ccc(F)c(F)c3)c3ccccc3n2)ccn1 ?
nsP2pro primary: inactive

How did Brc1ccc(-c2ccc(C3Nc4cccc5cccc(c45)N3)o2)cc1 do in these assays?
nsP2pro primary: -17%

Source: PubChem BioAssay
